The record followed here is ChEMBL document CHEMBL4513216, “Probing the Open Global Health Chemical Diversity Library for Multistage-Active Starting Points for Next-Generation Antimalarials” (ACS Infect Dis, 2020).

Out of some 69,000 compounds screened, about 8,600 (12%) showed an effect of 50% or more. This is one part of a sample in which strong results are shown more often than they occur.

This test relates to Plasmodium berghei. Description: Screen against P. berghei liver stage (PbLuc), transformed with Luciferase, at 10uM. Format: functional, HepG2. The conditions noted are these: tested at 10 uM.
Regarding `COc1cccc(CNCc2cccnc2)c1`, the INHIBITION was 13.7%.

Turning to `O=C(NCc1cncc2c1CCN(CC1CCOC1)C2)c1ccco1` (centres undefined), the INHIBITION is given as -46%.

For `CCOc1cc(CNC(=O)c2cnn(CC)c2C(F)(F)F)ccn1`, the INHIBITION was 70.4%.

For `COc1ccccc1OCC(=O)NS(=O)(=O)c1cc(F)ccc1F`, the INHIBITION came to 5.14%.

As to `CNC(=O)Cc1ccc(NC(=O)NC(C)C(C)C)cc1` (centres undefined), the INHIBITION is recorded as -9.48%.

As for `CCn1ncc2c1CCCC2NCc1ccc(OC)cc1OC` (centres undefined), the INHIBITION stood at 42%.

Consider `CC(=O)N1CC2(CCN(C(=O)C3CC3)CC2)c2cc(C)ccc21`, for which the INHIBITION is reported as 84.5%.

Take `CCCN1CCC2(C1)c1ccccc1S(=O)(=O)N2Cc1ccc(F)cc1` (centres undefined): the INHIBITION is given as 23.3%.

As for `CC(C)CCN(C)Cc1ccccc1-c1nc(C(C)C)cc(=O)[nH]1`, the INHIBITION is reported as -6.83%.

As for `Cc1cc2c(N3CCC(N(C)Cc4cnn(C)c4)CC3)ncnc2s1`, the INHIBITION is on record as 75.7%.

Regarding `CN(Cc1ccncn1)C(=O)CCc1[nH]nc2c1CCCC2`, the INHIBITION was 33.9%.

For `COCCN1CCC(NCc2cc(F)ccc2F)C1` (centres undefined), the INHIBITION worked out at -14%.

Regarding `COc1ccccc1OC1(C(=O)O)CCN(c2ncnc(C)c2C)CC1`, the INHIBITION came out at 55.4%.

Regarding `CC(C)n1nc2c(cc1=O)CN(Cc1nnc(C3CC3)o1)CC2`, the INHIBITION was -25.9%.

`CCN(CC)C(=O)CCNC(=O)N(C)Cc1ccc(SC)c(OC)c1`: the INHIBITION turned out to be 8.97%.

For `CN(C)C[C@@H]1C[C@@H]2CN(Cc3nccn3C)CC[C@@H]2N1CC1CC1`, the INHIBITION stood at 51.2%.

For `Cc1cccc(NC(=O)C2CSc3ncc(C)c(=O)n3C2)n1` (centres undefined), the INHIBITION worked out at 6.83%.

As for `CC(C)CCC(=O)N1CCCC2(CCN(Cc3ccccc3C#N)C2)C1` (centres undefined), the INHIBITION stood at 1.71%.

In the case of `Cc1ccccc1CC1(C(=O)O)CCCN(c2ncnc3[nH]ccc23)C1` (centres undefined), the INHIBITION came out at 25.5%.

Consider `CCCc1cc(N2CCC(NC3CCOCC3)CC2)nc(C)n1`, for which the INHIBITION is recorded as 22.1%.

For `O=C(N1CCCC1)N1CCn2c(nnc2C2CCCN2)C1` (centres undefined), the INHIBITION worked out at 27.5%.

For the compound `Cc1cc(C)cc(CNC(C)c2c(C)nn(C)c2C)c1` (centres undefined), the INHIBITION is 58%.

`Cn1c2c(c(=O)n1C)CN(C(=O)c1cccc(F)c1)CCC2`: the INHIBITION stood at 46.6%.

Regarding `COc1ccc(CN2C[C@@H]3CCCO[C@@H]3[C@H](NS(C)(=O)=O)C2)cc1`, the INHIBITION was 2.01%.

For `Cc1cccc(COC[C@H]2CC[C@H]3[C@H](CCN3Cc3ccco3)O2)n1`, the INHIBITION came out at 68.4%.

Consider `O=C(NCC1CCN(c2ccncc2)CC1)C(O)c1ccccc1` (centres undefined), for which the INHIBITION turned out to be 36.4%.

Turning to `OCC1(Cc2ccc(Cl)cc2)CCN(Cc2ccccc2O)CC1`, the INHIBITION was 14.6%.

As to `COCC1(CNc2cc(C(C)C)nc(N)n2)CC1`, the INHIBITION came to 41.2%.

In the case of `Cc1c(C)n(CC(O)CN2CCC(C)CC2)c2c(Cl)cccc12` (centres undefined), the INHIBITION is given as 37.3%.

With `COc1ccccc1CC(=O)N1CCC(OCc2cccnc2)CC1`, the INHIBITION is recorded as -37.2%.

As to `O=C(c1ncoc1C1CC1)N1CCCN(CCCc2ccccc2)CC1`, the INHIBITION was 83.9%.

Turning to `NC(=O)CCCNC(=O)Cc1csc(Cc2ccccn2)n1`, the INHIBITION worked out at 46.6%.

As to `NC(=O)C1CCN(C(=O)NCc2cccnc2OC2CCCC2)C1` (centres undefined), the INHIBITION came to 11.2%.

For `CC1Cc2cc(-c3cncn3CC(=O)NC(C)(C)C)ccc2N1C` (centres undefined), the INHIBITION is recorded as 52%.

Regarding `O=c1c(Cc2ccccc2)c(O)ccn1CCc1ccccc1`, the INHIBITION is given as 56.2%.

Consider `COCCN1CC[C@@H](OC)[C@@H]1Cc1ccccc1`, for which the INHIBITION is reported as -34.7%.

Regarding `CSc1ccc(CCN2CCN([C@H]3CCCC[C@@H]3O)CC2)cc1`, the INHIBITION was 25.1%.

Regarding `CC(=O)N1CCC(NS(=O)(=O)c2cccnc2)CC1`, the INHIBITION turned out to be 69.3%.

As to `NC(=O)CN1CCC(c2cc(C(F)(F)F)n3ccnc3n2)CC1`, the INHIBITION stood at 30.8%.

With `CC(NC(=O)Cc1cccs1)c1nnc2n1CCC2` (centres undefined), the INHIBITION turned out to be -12.2%.

On to `CC(C)n1c(=O)c2ccccc2n(CCCN(C)C)c1=O`, for which the INHIBITION was determined as 28.7%.

As to `Cn1c(=O)c2cc(C(=O)NCc3ccccn3)ccc2n(C)c1=O`, the INHIBITION was 26.3%.

As for `CN1CCO[C@H]2CN(S(=O)(=O)c3ccc(C#N)cc3)C[C@H]21`, the INHIBITION was 5.63%.

For the compound `Cc1cnn(CC2CN(Cc3nnc(-c4ccccc4)o3)CCO2)c1` (centres undefined), the INHIBITION turned out to be -13.3%.

Turning to `COc1cc(N2CCC[C@]3(C(=O)O)CN(C(C)C)C[C@@H]3C2)ncn1`, the INHIBITION was 26.5%.

Regarding `Cc1ccc(-c2cc(C3CCNCC3)nc(C)n2)cc1`, the INHIBITION is recorded as 6.26%.

For the compound `COc1ccc(CNC(=O)CCN2C[C@@H](C)[C@](O)(C3CC3)C2)cc1`, the INHIBITION was determined as 25.4%.

In the case of `O=C(C(CNCc1ccccn1)c1ccccc1)N1CCOCC1` (centres undefined), the INHIBITION was determined as -5.32%.

Consider `O=C(c1cnc(O)cn1)N1CCC(CN2CCOCC2)CC1`, for which the INHIBITION is on record as -30.3%.

Take `Cc1ccc(CN(C)C(=O)CN2CCCCC2Cn2cncn2)cc1` (centres undefined): the INHIBITION turned out to be 74.2%.

As to `CCc1ccc(O)c(C(=O)NC2CCN(Cc3ccncc3)CC2)c1`, the INHIBITION is reported as 48.9%.

Regarding `Cc1cc(C(=O)NCc2ccnc(OCC(F)(F)F)c2)no1`, the INHIBITION was -10.45%.

For the compound `CN(Cc1ccc(Cl)s1)C1CCCN(c2cccnn2)C1` (centres undefined), the INHIBITION was 17.4%.

Take `COCCC(=O)N[C@H]1CN(c2nc(C)c3c(n2)CCCC3)C[C@@H]1C1CC1`: the INHIBITION is on record as 20.4%.

Regarding `Cc1ccc(-c2cc(CNC(=O)N3CCCN(C)CC3)on2)cc1`, the INHIBITION came out at 35.9%.

With `Cc1cccc(CNC(=O)Nc2ccn(CCN(C)C)n2)c1`, the INHIBITION is on record as -23.8%.

On to `CN(Cc1ccc(CCC(C)(C)O)cc1)Cc1cccc(O)c1`, for which the INHIBITION is 22.5%.

`CCc1nnc(CN(CC)C(=O)C2CC(=O)N(C3CCCC3)C2)o1` (centres undefined): the INHIBITION is recorded as 43.2%.

`CC(NC(=O)N1CCC1)c1ccc(S(C)(=O)=O)cc1` (centres undefined): the INHIBITION is listed as 18.4%.

In the case of `CN1CC2(CCCN(C(=O)Cc3cccc(O)c3)C2)OC1=O` (centres undefined), the INHIBITION was 16.3%.

Consider `CN(C)CCCNC(=O)c1cnc(Cc2ccc(F)cc2)s1`, for which the INHIBITION came to 73.1%.

On to `Cc1cc(C)cc(C(=O)N2CCN(C(=O)N(C)C)CC2(C)C)c1`, for which the INHIBITION was 18.6%.

With `CN(C)C(=O)c1cncnc1-c1ccc(CNC(=O)C2CCCO2)cc1` (centres undefined), the INHIBITION amounted to 4.615%.

Turning to `O=C(O)C1(Cc2cccc(-c3ccc(F)c(F)c3)c2)CCOCC1`, the INHIBITION turned out to be 58.6%.

`CCc1nc(CCn2ccc3nc(OC)c(C#N)cc3c2=O)no1`: the INHIBITION is 32.3%.

On to `O=C(C1CCOC1)N1C[C@H]2CN(Cc3cccnc3)C(=O)[C@H]2C1` (some centres undefined), for which the INHIBITION is recorded as 17.7%.

With `CCC(CO)n1cnc2scc(C)c2c1=O` (centres undefined), the INHIBITION is 1.19%.

As for `Cc1cc(C(N)=O)nc(C2(C)CCCN2Cc2cnn(C)c2)n1` (centres undefined), the INHIBITION is recorded as 18.3%.

For the compound `N#Cc1ccc(N2CCC3(CC2)CC(N2CCOCC2)CO3)cc1` (centres undefined), the INHIBITION is on record as 73.2%.
